Reference: PubChem BioAssay (Tox21)
Results filed as inconclusive are left out. Active and inactive are the calls of the source. Unless noted, calls come from the whole dose curve; as a rule, active = well fitted curve in the direction sought with a large enough effect in the repeat runs; inconclusive = weak or mixed curves; inactive = no such curve, though single readings can be large; an effect the other way counts as inactive or inconclusive.

Experiments:
[1] = qHTS assay to identify small molecule antagonists of the retinoid acid receptor (RAR) signaling pathway - cell viability counter screen (AID 1159551); note: nearly all actives have a fitted effect of over 35% in size
Outline: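 C3RL4 cells were seeded overnight at 37 C, then treated with compounds plus 1 uM (final) retinol for 6 h at 37 C. Viability was read as ATP by CellTiter-Glo luminescence after 30 min at room temperature.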

[2] = qHTS assay to identify small molecule antagonists of the retinoic acid receptor (RAR) signaling pathway (AID 1159552; note: nearly all actives have a fitted effect of over 50% in size)
Outline: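 Retinol signaling pathway inhibitors screened in C3RL4 RARE-luciferase reporter cells seeded overnight at 37 C, then compounds added with 1 uM (final) retinol as pathway substrate. After 6 hr at 37 C, luciferase luminescence read after 30 min at room temperature.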

[3] = qHTS assay to identify small molecule antagonists of the estrogen related receptor (ERR) signaling pathway from Tox21 library - cell viability counter screen (AID 1224834); note: nearly all actives have a fitted effect of over 30% in size
Outline: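 ERR reporter cells were plated 6 h before compound addition, then exposed to test compounds in DMSO for 17.5 h at 37 C. Viability was read as CellTiter-Fluor fluorescence after a 30-minute incubation at 37 C.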

[4] = target: Luciferin 4-monooxygenase (Photinus pyralis) (UniProt P08659); test: qHTS assay to identify small molecule inhibitors of firefly luciferase (AID 1224835); note: nearly all actives have a fitted effect of over 25% in size
Luciferin 4-monooxygenase (Photinus pyralis), sequence (P08659 whole entry, looked up): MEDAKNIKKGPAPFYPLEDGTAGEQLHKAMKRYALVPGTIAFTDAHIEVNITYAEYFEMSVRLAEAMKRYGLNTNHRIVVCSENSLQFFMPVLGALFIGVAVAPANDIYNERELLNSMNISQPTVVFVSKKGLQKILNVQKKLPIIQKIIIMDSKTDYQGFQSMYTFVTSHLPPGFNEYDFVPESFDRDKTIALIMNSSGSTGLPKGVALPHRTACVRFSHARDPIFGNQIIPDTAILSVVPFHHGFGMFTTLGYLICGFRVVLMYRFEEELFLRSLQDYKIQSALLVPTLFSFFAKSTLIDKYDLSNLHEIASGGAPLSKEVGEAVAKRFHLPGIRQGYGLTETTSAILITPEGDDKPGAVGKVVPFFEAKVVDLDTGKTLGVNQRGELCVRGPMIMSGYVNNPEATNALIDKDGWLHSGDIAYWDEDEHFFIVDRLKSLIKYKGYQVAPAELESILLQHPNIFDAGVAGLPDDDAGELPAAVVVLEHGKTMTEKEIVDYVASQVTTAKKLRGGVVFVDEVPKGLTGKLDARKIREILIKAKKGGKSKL
Outline: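 Biochemical qHTS: compounds run as interplate titrations against purified firefly enzyme, with D-luciferin and ATP each at its KM concentration. Light output recorded by CCD imaging.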

[5] = qHTS assay to identify small molecule agonists of the constitutive androstane receptor (CAR) signaling pathway - cell viability counter screen (AID 1224836); note: nearly all actives have a fitted effect of over 45% in size
Outline: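 HepG2 cells stably carrying hCAR and a CYP2B6-2.2kb reporter; 15-concentration compounds plus PK11195 (final 0.75 uM), 23 hr at 37 C/5% CO2. Viability read by CellTiter-Fluor fluorescence.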

[6] = qHTS assay to identify small molecule antagonists of the constitutive androstane receptor (CAR) signaling pathway - cell viability counter screen (AID 1224837); note: nearly all actives have a fitted effect of over 45% in size
Outline: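 HepG2 cells stably expressing hCAR and a CYP2B6-2.2kb reporter were plated and pre-incubated 4 hr at 37 C/5% CO2, then given compounds at 15 concentrations plus 50 nM CITCO (final). After 23 hr, viability was read by CellTiter-Fluor fluorescence.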

[7] = qHTS assay to identify small molecule antagonists of the estrogen related receptor signaling pathway with the pleiotropic PPARgamma coactivator (PGC) from Tox21 10K library - cell viability counter screen (AID 1224840; active = well fitted cell-killing curve with a large enough effect in the repeat runs, not every such curve was filed as active; note: nearly all actives have a fitted effect of over 40% in size)
Outline: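 PGC/ERR cells were seeded at 2,000 cells/well and left 6 hours at 37 C/5% CO2 before pin-tool addition of compounds in DMSO. After 17.5 hours at 37 C, CellTiter-Fluor was added and fluorescence read 30 minutes later.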

[8] = target: Thyrotropin receptor (Homo sapiens) (UniProt P16473); test: qHTS assay to identify small molecule agonists of the thyroid stimulating hormone receptor (TSHR) signaling pathway (AID 1224843; calls by dose curve; note: nearly all actives have a fitted effect of over 45% in size)
Thyrotropin receptor (Homo sapiens), sequence (P16473 whole entry, looked up): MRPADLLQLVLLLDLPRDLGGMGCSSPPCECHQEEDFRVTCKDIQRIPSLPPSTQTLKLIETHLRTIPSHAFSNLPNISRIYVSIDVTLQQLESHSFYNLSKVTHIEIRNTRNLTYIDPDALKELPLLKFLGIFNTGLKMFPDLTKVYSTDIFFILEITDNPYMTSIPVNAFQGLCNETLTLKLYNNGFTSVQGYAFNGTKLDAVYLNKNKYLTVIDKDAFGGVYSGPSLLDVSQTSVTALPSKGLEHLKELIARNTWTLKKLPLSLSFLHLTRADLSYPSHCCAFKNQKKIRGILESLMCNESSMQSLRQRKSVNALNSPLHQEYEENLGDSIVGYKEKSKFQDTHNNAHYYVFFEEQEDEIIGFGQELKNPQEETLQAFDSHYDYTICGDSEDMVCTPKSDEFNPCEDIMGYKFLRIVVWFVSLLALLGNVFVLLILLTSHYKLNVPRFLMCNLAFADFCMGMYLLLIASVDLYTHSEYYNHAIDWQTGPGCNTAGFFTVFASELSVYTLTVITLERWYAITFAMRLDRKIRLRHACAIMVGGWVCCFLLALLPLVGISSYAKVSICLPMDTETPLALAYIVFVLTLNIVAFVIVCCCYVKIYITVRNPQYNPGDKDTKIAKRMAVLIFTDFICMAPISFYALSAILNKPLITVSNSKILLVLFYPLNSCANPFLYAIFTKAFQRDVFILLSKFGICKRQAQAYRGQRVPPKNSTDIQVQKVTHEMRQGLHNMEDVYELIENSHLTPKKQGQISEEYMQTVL
Outline: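 TSHR-HEK293 cells in agonist mode, 30 min room-temperature step, then cAMP measured by competitive HTRF (cAMP-d2 with anti-cAMP cryptate) after 1 h at room temperature. Tested at 15 concentrations in triplicate.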

[9] = qHTS assay to identify small molecule agonists of the hypoxia (HIF-1) signaling pathway - cell viability counter screen (AID 1224844; calls by dose curve; note: nearly all actives have a fitted effect of over 50% in size)
Outline: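 HRE-bla ME-180 cells in medium with 0.5% dialyzed FBS were preincubated 5 hrs at 37C, exposed to compounds for 17 hrs, then viability was read as CellTiter-Glo luminescence after 30 min at room temperature, in the reporter wells.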

[10] = qHTS assay to identify small molecule agonists of H2AX (AID 1224845; active = well fitted activation curve with a large enough effect in the signal ratio in the repeat runs, not every such curve was filed as active; the % refers to the signal ratio)
Outline: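 Wild-type CHO-K1 cells, plated overnight, exposed 3hr at 37C to 15 concentrations (0.76% DMSO final). Lysed, then HTRF anti-pH2AX (S139) cryptate and anti-H2AX-d2 antibodies, 24 hr room temperature; 665/620 nm emission read.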

[11] = qHTS assay to identify small molecule agonists of the hypoxia (HIF-1) signaling pathway (AID 1224846; active = well fitted activation curve with a large enough effect in the signal ratio in the repeat runs, not every such curve was filed as active; the % refers to the signal ratio)
Outline: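 HRE-bla ME-180 cells (beta-lactamase reporter under hypoxia response element) were plated at 2,000 cells/well in medium with 0.5% dialyzed FBS, rested 5 hrs, then given compounds in DMSO for 17 hrs at 37C, 5% CO2. Reporter induction was read with CCF4-AM FRET substrate.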

[12] = qHTS assay to identify small molecule agonists of H2AX - cell viability counter screen (AID 1224847; calls by dose curve; note: top concentration of the series differs between compounds; nearly all actives have a fitted effect of over 30% in size)
Outline: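 CHO-K1 cells plated overnight at 37C, then exposed 3 h at 37C to compounds at 15 concentrations (0.76% DMSO final). Viability by CellTiter-Glo luminescence after 30 min at room temperature.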

[13] = qHTS RealTime-Glo MT Cell Viability Assay in HepG2 cells - 24 hour (AID 1224867); note: nearly all actives have a fitted effect of over 50% in size
Outline: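 Viability was tracked continuously by NanoLuc luminescence from prosubstrate reduced by living HepG2 cells, at successive time points over 40 h of compound exposure. Cells with reagent were preincubated 5 h at 37 °C before compound addition.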

[14] = target: Nuclear receptor subfamily 1 group I member 3 (Homo sapiens) (UniProt Q14994); test: qHTS assay to identify small molecule antagonists of the constitutive androstane receptor (CAR) signaling pathway (AID 1224838); note: nearly all actives have a fitted effect of over 40% in size
Nuclear receptor subfamily 1 group I member 3 (Homo sapiens), sequence (Q14994 whole entry, looked up): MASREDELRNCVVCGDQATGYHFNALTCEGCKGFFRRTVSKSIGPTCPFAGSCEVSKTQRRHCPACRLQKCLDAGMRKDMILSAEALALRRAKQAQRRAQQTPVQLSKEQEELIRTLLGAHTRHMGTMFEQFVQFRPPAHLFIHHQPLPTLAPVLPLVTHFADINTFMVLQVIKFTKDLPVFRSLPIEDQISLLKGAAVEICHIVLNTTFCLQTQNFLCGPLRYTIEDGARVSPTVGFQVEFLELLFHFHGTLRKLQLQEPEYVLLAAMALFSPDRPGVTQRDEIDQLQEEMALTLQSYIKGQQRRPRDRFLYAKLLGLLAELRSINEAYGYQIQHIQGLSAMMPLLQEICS
Outline: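 HepG2 cells stably co-transfected with hCAR and a CYP2B6-2.2kb luciferase reporter were seeded 4 h before compound addition at 15 concentrations. Cells were stimulated with 50 nM CITCO (final) for 24 h at 37 C; luciferase luminescence was then read.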

[15] = target: Nuclear receptor subfamily 1 group I member 3 (Homo sapiens) (UniProt Q14994); test: qHTS assay to identify small molecule agonists of the constitutive androstane receptor (CAR) signaling pathway (AID 1224839);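 note: HepG2 cells stably carrying human CAR and a CYP2B6 luciferase reporter; nearly all actives have a fitted effect of over 15% in size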
Outline: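 HepG2 cells stably co-transfected with hCAR and a CYP2B6-2.2kb luciferase reporter; compounds at 15 concentrations with 0.75 uM PK11195 present. After 24 hr at 37 C, luciferase read by ONE-Glo luminescence.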

[16] = qHTS assay to identify small molecule agonists of the estrogen related receptor (ERR) signaling pathway from Tox21 library (AID 1224849; calls by dose curve; note: nearly all actives have a fitted effect of over 15% in size); details: ERR reporter cell line, ONE-Glo luciferase, 18 h; at 92.4 µM (top of the series) unless noted
Outline: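 ERR reporter cell line (NTP) seeded, rested 6 h at 37 C/5% CO2, then pinned with Tox21 compounds in DMSO. After 18 h at 37 C, ONE-Glo luciferase luminescence was read following 30 min at room temperature.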

[17] = qHTS assay to identify small molecule antagonists of the estrogen related receptor signaling pathway with the pleiotropic PPARgamma coactivator (PGC) from Tox21 10K library (AID 1224841; call rule not given here; note: actives are mostly falling curves and most rising ones were filed inactive; nearly all actives have a fitted effect of over 50% in size)
Outline: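 PGC/ERR reporter cells were seeded at 2,000 cells/well and held 6 hours at 37 C/5% CO2 before pin-tool addition of compounds in DMSO. After 18 hours at 37 C, One-Glo was added and luminescence read after 30 minutes at room temperature.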

[18] = qHTS assay to identify small molecule agonists of the estrogen related receptor signaling pathway with the pleiotropic PPARgamma coactivator (PGC) from Tox21 10K library (AID 1224842); note: nearly all actives have a fitted effect of over 15% in size
Outline: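 PGC/ERR reporter cell line, 2,000 cells per well, incubated 6 h at 37 C before 23 nL compound in DMSO was added. After 18 h at 37 C, One-Glo luminescence read following 30 min at room temperature.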

[19] = qHTS assay to identify small molecule agonists of the retinoic acid receptor (RAR) signaling pathway (AID 1159553)
Outline: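 C3RL4 cells carrying a RARE luciferase reporter were plated overnight at 37 C, then exposed to compounds in DMSO for 6 hr at 37 C and 5% CO2. Luminescence was read 30 min after luciferase reagent addition at room temperature.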
% is set by controls: 0 for no effect and ±100 for the full control effect.

CCOC(=O)[C@H](CCc1ccccc1)N[C@H]1CS[C@H](c2cccs2)CN(CC(=O)O)C1=O
inactive: outcome [1] | outcome [2] | outcome [3] | Potency [4] | outcome [5] | outcome [6] | outcome [7] | Potency [8] | outcome [9] | outcome [10] | outcome [11] | outcome [12] | outcome [13]

CCCCCCCCS(=O)(=O)O
inactive: outcome [1] | outcome [2] | outcome [3] | Potency [4] | outcome [5] | outcome [6] | outcome [14] | Potency [15] | outcome [7] | Potency [8] | outcome [9] | outcome [10] | outcome [11] | outcome [12] | outcome [13]

CN(C)c1ccncc1
inactive: outcome [1] | outcome [2] | outcome [5] | outcome [6] | outcome [14] | Potency [15] | outcome [7] | Potency [8] | outcome [9] | outcome [10] | outcome [11] | outcome [12] | activity change, positive = activation [16] -2.4% | outcome [13]

CCCCCCCCCCCCCCCC/C=C/C1CC(=O)OC1=O (centres undefined)
inactive: outcome [1] | outcome [2] | outcome [3] | Potency [4] | outcome [5] | outcome [6] | outcome [7] | Potency [8] | outcome [9] | outcome [10] | outcome [11] | outcome [12] | outcome [13]

CCCCCC(=O)CC
inactive: outcome [1] | outcome [3] | Potency [4] | outcome [5] | outcome [6] | outcome [14] | Potency [15] | outcome [7] | Potency [8] | outcome [9] | outcome [10] | outcome [11] | outcome [12] | outcome [13]

C[C@@H]1CC[C@@]2(OC1)O[C@H]1C[C@H]3[C@@H]4CC[C@H]5C[C@@H](O)CC[C@]5(C)[C@H]4CC(=O)[C@]3(C)[C@H]1[C@@H]2C
inactive: activity change, negative = cytotoxicity [1] -1.39% [at 8.39 µM] | activity, negative = inhibition [2] -0.792% [at 8.39 µM] | viability change, negative = cytotoxic [3] 0.595% [at 8.39 µM] | activity change, negative = inhibition [4] 8.12% [at 10.5 µM] | viability change, negative = cytotoxic [5] 0.858% [at 8.39 µM] | activity, negative = inhibition [14] -17.4% [at 8.39 µM] | activation [15] 0.221% [at 8.39 µM] | viability change, negative = cytotoxic [7] -2.49% [at 8.39 µM] | activation [8] -5.02% [at 8.39 µM] | activity change, negative = cytotoxicity [9] 3.36% [at 6.97 µM] | activation (H2AX phosphorylation) [10] 0.205% [at 14 µM] | activity change, negative = cytotoxicity [12] -1.3% [at 14 µM] | activity change, negative = cytotoxicity [13] -0.436% [at 6.97 µM]

COc1ccc(Cl)cc1C
inactive: outcome [1] | outcome [2] | outcome [5] | outcome [6] | outcome [7] | Potency [17] | Potency [18] | outcome [9] | outcome [10] | outcome [11] | outcome [12] | activity change, positive = activation [16] 7.2% | outcome [13]

CC(CN1CC(=O)NC(=O)C1)N1CC(=O)NC(=O)C1 (centres undefined)
inactive: outcome [2] | Potency [19] | outcome [3] | outcome [5] | outcome [6] | outcome [14] | Potency [15] | outcome [7] | Potency [17] | Potency [18] | outcome [9] | outcome [10] | outcome [12] | activity change, positive = activation [16] -5.55% | outcome [13]

COC(=O)c1ccc(NC(C)=O)cc1OC
inactive: outcome [2] | Potency [19] | outcome [3] | outcome [5] | outcome [6] | outcome [14] | Potency [15] | outcome [7] | Potency [8] | outcome [9] | outcome [10] | outcome [11] | outcome [12] | outcome [13]

CN(C)CCc1c[nH]c2ccc(CS(=O)(=O)N3CCCC3)cc12
inactive: outcome [2] | Potency [19] | outcome [3] | Potency [4] | outcome [5] | outcome [6] | outcome [14] | Potency [15] | outcome [7] | Potency [8] | outcome [9] | outcome [10] | outcome [11] | outcome [12] | outcome [13]

CCN1CCN(C(=O)N[C@@H](C(=O)N[C@@H]2C(=O)N3[C@@H]2SC(C)(C)[C@H]3C(=O)O)c2ccccc2)C(=O)C1=O
inactive: outcome [2] | Potency [19] | outcome [3] | Potency [4] | outcome [5] | outcome [6] | outcome [7] | Potency [17] | Potency [18] | Potency [8] | outcome [9] | outcome [10] | outcome [12] | activity change, positive = activation [16] 8.89% [at 42.5 µM] | outcome [13]
